Experimental findings from PubChem BioAssay (NCATS) are described below.

A short description of experiment [1]: qHTS profiling of the MIPE4 collection as inhibitors of Plasmodium falciparum (3D7) proliferation (AID 743344).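 Also: scaled between DMSO vehicle wells and 0.29 µM artemisinin as full inhibition.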 The following applies: P. falciparum 3D7 in erythrocytes, SYBR Green DNA fluorescence, 72 h; at 28.5 µM unless noted. The method, boiled down:
(§1)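 Erythrocytes infected with P. falciparum (0.3% parasitemia, 2.5% hematocrit) incubated with compounds 72 h at 37 C, 5% CO2. Lysis with saponin/Triton buffer containing SYBR Green I, overnight at room temperature in the dark; DNA fluorescence (485/535 nm) normalised to 0.29 uM artemisinin and DMSO.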
For orientation: In qHTS, concentration-response curves come from the screen itself.

The nature of experiment [2]: qHTS profiling of the MIPE4 collection as inhibitors of Plasmodium falciparum (DD2) proliferation (AID 743345). The following applies: P. falciparum Dd2 in erythrocytes, SYBR Green DNA, 72 h; at 28.5 µM unless noted. The method, boiled down: as §1
Experiment [3] in a line: qHTS profiling of the MIPE4 collection as inhibitors of Plasmodium falciparum (DD2) proliferation (Rep 2) (AID 743346). The following applies: P. falciparum Dd2 in erythrocytes, SYBR Green DNA, 72 h; at 28.5 µM unless noted. The method, boiled down:
as §1

The nature of experiment [4]: qHTS profiling of the MIPE4 collection as inhibitors of Plasmodium falciparum (HB3) proliferation (AID 743347).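 Also: plate controls were DMSO vehicle wells for no effect and artemisinin wells for full effect.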 The following applies: P. falciparum HB3 in erythrocytes, SYBR Green DNA, 72 h; at 28.5 µM unless noted. The method, boiled down:
as §1

Experiment [5] can be described thus: High-throughput drug toxicity screening in the BPDCN cell line Gen2.2 (AID 1224824).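 Also: cells exposed to compounds for 48 h before reading.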 The following applies: Gen2.2 BPDCN cells; at 45.8 µM (top of the series) unless noted. The method, boiled down:
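Gen2.2 cells, 500 per well in phenol red-free RPMI with 10% FBS, exposed to compounds 48 h at 37 C, 5% CO2; viability by CellTiter-Glo luminescence. Percent activity scaled to DMSO (100%) and 9.2 uM bortezomib final (0%).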

Experiment [6] can be described thus: High-throughput drug toxicity screening in the BPDCN cell line Cal-1 (AID 1224825). The following applies: Cal-1 BPDCN cell viability, qHTS; at 45.8 µM (top of the series) unless noted. The method, boiled down:
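Exponentially growing Cal-1 cells, 500 per well in phenol red-free RPMI with 10% FBS, were exposed to compounds for 48 h at 37 °C, 5% CO2. Viability was read by CellTiter-Glo luminescence and normalised to DMSO (100%) and 9.2 uM bortezomib (0%).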

Experiment [7] in a line: qHTS Screen of the MIPE 4.0 Collection Against Ewings Sarcoma (TC71) (AID 1259253; active = well fitted curve in the direction sought with a large enough effect; an effect the other way counts as inactive or inconclusive; also: potency is read from the fitted curve at half-maximal effect; nearly all actives have a fitted effect of over 40% in size). The method, boiled down:
(§2)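 Measured: ATP luminescence (CellTiter-Glo) 10 min after reagent addition, following 48 h drug treatment. Relative luciferase units converted to percent activity, with no-cell wells as full and DMSO wells as zero inhibition.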

A short description of experiment [8]: qHTS Screen of the MIPE 4.0 Collection Against Ewings Sarcoma (EW8) (AID 1259255; active = well fitted curve in the direction sought with a large enough effect; an effect the other way counts as inactive or inconclusive; also: nearly all actives have a fitted effect of over 35% in size; also: potency is read from the fitted curve at half-maximal effect;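 as to viability: 100% = DMSO-treated cells and 0% = medium-only wells without cells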). The method, boiled down:
as §2

In experiment [9] the target is T1, Hexokinase-4 (Homo sapiens) + Glucokinase regulatory protein (Homo sapiens) (UniProt P35557+Q14397). Briefly: qHTS assay for inhibitors of recombinant human GCK-GKRP interaction: ADP-Glo assay (AID 743206; active = well fitted curve in the direction sought with a large enough effect; an effect the other way counts as inactive or inconclusive;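 also: plate controls were DMSO plus enzyme for no effect and no enzyme for full effect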). The method, boiled down: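 GST-GCK and FLAG-GKRP (15 nM each in the dispensed mix, with 2 uM S6P) react with 0.4 mM ATP and 5 mM glucose (final) in Hepes pH 7.6 for 60 min at room temperature. ADP is measured by ADP-Glo luminescence.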

Experiment [10] has as its target T1, Hexokinase-4 (Homo sapiens) + Glucokinase regulatory protein (Homo sapiens). Briefly: qHTS assay for inhibitors of recombinant human GCK-GKRP interaction: HTRF assay (AID 743207; active = well fitted curve in the direction sought with a large enough effect; an effect the other way counts as inactive or inconclusive;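 also: 0% = DMSO with GCK present and -100% = DMSO wells lacking GCK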). The method, boiled down: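 HTRF binding of 5 nM GST-GCK and 5 nM FLAG-GKRP with 2 uM S6P in pH 7.1 Hepes buffer (MgCl2, KCl, DTT, Tween 20, BSA). Anti-FLAG XL665 and anti-GST donor added, 60 min at room temperature; 665/615 nm read, normalized to with- and without-GCK controls.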

A short description of experiment [11]: qHTS Screen of the MIPE 4.0 Collection Against Ewings Sarcoma (RDES) (AID 1259252; active = well fitted curve in the direction sought with a large enough effect; an effect the other way counts as inactive or inconclusive; also: nearly all actives have a fitted effect of over 35% in size; also: potency is read from the fitted curve at half-maximal effect). The method, boiled down: as §2
Experiment [12] can be described thus: qHTS assay for measurement of the activity of small molecule inhibitors on Zika virus induced Caspase-3 activity in human astrocytoma cells (AID 1224859; active = well fitted curve in the direction sought with a large enough effect; an effect the other way counts as inactive or inconclusive;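 also: plate controls were ZIKV-infected untreated cells for no effect and uninfected cells for full effect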). The method, boiled down:
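Luminescent caspase-3/7 read-out (30 min reagent, room temperature) in human SNB-19 cells infected 6 h with ZIKV (2 FFU/cell) after 1 h compound pre-incubation; Data were normalised to uninfected and infected wells.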

Experiment [13] is described as follows: qHTS profiling for inhibitors of Plasmodium falciparum (3D7) proliferation (AID 743322).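 Also: infected erythrocytes exposed to compound for 72 h before lysis; 100% = DMSO vehicle wells and 0% = 0.29 µM artemisinin.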 The following applies: P. falciparum 3D7 proliferation; at 28.7 µM (top of the series). The method, boiled down:
as §1

Experiment [14] in a line: qHTS profiling for inhibitors of Plasmodium falciparum (DD2) proliferation (AID 743323). The following applies: lower = more inhibition; at 28.7 µM (top of the series). The method, boiled down: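 SYBR Green fluorescence (ex 485, em 535 nm) of lysed cultures gives parasite DNA content; wells normalized to artemisinin (0.29 uM) and DMSO controls. Infected red cells: 0.3% parasitemia, 2.5% hematocrit, 72 h, 37 C.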

Experiment [15] is described as follows: qHTS profiling for inhibitors of Plasmodium falciparum (HB3) proliferation (AID 743324; active = well fitted curve in the direction sought with a large enough effect; an effect the other way counts as inactive or inconclusive;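 also: 100% = DMSO vehicle wells and 0% = artemisinin-treated control wells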). The following applies: Plasmodium falciparum HB3 blood-stage proliferation; at 28.7 µM (top of the series). The method, boiled down: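 P. falciparum HB3 grown in erythrocytes (0.3% parasitemia, 2.5% hematocrit final) with compound for 72 h at 37 C, 5% CO2. Parasite DNA detected by SYBR Green after saponin/triton lysis overnight; normalized to 0.29 uM artemisinin and DMSO.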

Experiment [16] in a line: qHTS assay for measurement of the activity of small molecule inhibitors on Zika virus induced Caspase-3 activity in human iPSC derived neural progenitor cells (hNPCs) (AID 1224857; active = well fitted curve in the direction sought with a large enough effect; an effect the other way counts as inactive or inconclusive; also: % of control where 0% means no effect; nearly all actives have a fitted effect of over 65% in size). The method, boiled down:
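Percent inhibition of virus-induced caspase-3/7 luminescence (Caspase-Glo), scaled between uninfected cells and Zika-infected cells. hNPCs received compound 1 hr before ZIKV at 2 FFU/cell, with 6 hours infection at 37 C.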

Results filed as inconclusive are left out. Active and inactive are the calls of the source. Unless noted, no rule for the calls is given here.

T1 sequence (P35557 whole entry, looked up): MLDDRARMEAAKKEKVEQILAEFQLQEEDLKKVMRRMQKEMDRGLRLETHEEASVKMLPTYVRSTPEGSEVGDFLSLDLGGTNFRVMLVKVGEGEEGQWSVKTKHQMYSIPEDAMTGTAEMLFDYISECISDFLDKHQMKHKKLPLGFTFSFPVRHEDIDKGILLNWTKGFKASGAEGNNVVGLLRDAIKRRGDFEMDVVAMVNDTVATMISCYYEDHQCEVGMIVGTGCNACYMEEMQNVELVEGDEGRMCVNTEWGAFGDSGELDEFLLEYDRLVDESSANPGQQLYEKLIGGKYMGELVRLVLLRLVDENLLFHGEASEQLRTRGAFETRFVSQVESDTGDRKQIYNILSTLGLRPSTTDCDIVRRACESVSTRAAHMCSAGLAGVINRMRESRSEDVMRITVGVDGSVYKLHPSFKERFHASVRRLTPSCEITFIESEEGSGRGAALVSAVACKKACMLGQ
T1 sequence (Q14397 whole entry, looked up): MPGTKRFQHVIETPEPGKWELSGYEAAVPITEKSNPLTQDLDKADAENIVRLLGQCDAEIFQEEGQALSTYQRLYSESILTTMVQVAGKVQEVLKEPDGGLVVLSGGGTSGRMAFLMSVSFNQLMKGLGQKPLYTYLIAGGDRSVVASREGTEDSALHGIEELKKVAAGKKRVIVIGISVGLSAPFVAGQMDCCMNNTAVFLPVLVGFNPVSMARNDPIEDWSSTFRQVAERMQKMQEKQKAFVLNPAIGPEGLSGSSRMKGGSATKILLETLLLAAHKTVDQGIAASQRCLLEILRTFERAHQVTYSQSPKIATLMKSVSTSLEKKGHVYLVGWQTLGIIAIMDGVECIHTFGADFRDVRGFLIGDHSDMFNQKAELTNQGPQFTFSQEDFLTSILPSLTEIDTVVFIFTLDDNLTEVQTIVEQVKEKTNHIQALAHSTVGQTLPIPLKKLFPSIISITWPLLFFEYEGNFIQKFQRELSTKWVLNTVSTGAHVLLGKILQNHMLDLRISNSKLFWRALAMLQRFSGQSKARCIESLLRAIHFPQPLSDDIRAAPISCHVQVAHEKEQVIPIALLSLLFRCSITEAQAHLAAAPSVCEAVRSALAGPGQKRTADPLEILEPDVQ

Consider `O=C1NC(=O)C(=Cc2ccc(-c3ccc(F)cc3)o2)S1`, for which, in experiment [1], the parasite growth, % of DMSO control was 75.2%. The molecule also yielded a parasite growth remaining, % of DMSO control (lower = more inhibition) in experiment [2] of 93.7%. The parasite growth, % of control (lower = inhibition) in experiment [3] was determined as 91.6%. In experiment [4], this molecule showed a growth, % of control of 75.6%. Further, the cell viability, % of control (lower = more cytotoxic) in experiment [5] came to 57.7%. The viability (% of control) in experiment [6] was found to be 95.6%. In addition, in experiment [7], the Potency is 23.5 µM (active). The Potency result in experiment [8] is “inactive”.

With `COc1ccc(Cc2nccc3cc(OC)c(OC)cc23)cc1OC`, the result in experiment [9] and in [10] was inactive. The parasite growth, % of DMSO control in [1] worked out at 5.44%. Moreover, in experiment [2], the parasite growth remaining, % of DMSO control (lower = more inhibition) was determined as 11.3%. The parasite growth, % of control (lower = inhibition) in experiment [3] turned out to be 18.7%. In [4], the growth, % of control came out at 2.71%. Moreover, in experiment [5], the cell viability, % of control (lower = more cytotoxic) worked out at 47.4%. Further, the viability (% of control) in experiment [6] amounted to 96.9%. The figures for the Potency in experiment [11] and in experiment [7] were 20.9 µM (active) and 18.7 µM (active), respectively.

Take `O=C1c2c(O)cc(O)cc2O[C@H](c2cc(O)c(O)c(O)c2)[C@H]1O`: in experiment [1], the parasite growth, % of DMSO control came to 85.4%. This molecule also displayed a parasite growth remaining, % of DMSO control (lower = more inhibition) in experiment [2] of 85.1%. Further, the parasite growth, % of control (lower = inhibition) in [3] is 78.7%. Further, the cell viability, % of control (lower = more cytotoxic) in [5] was determined as 112%. Further, the viability (% of control) in experiment [6] came to 123%. Besides, in experiment [12], the Potency entry was “inactive”.

In turn, `O=C(NCc1ccccc1)c1csc(Nc2ccncn2)n1` displayed a parasite growth remaining, % of DMSO control (lower = more inhibition) in experiment [2] of 79.6%. Moreover, the cell viability, % of control (lower = more cytotoxic) in experiment [5] was found to be 1.93%. The viability (% of control) in experiment [6] came to 2.12%. For the same molecule, the Potency entry in experiment [12] was “inactive”. For the same molecule, in experiment [8], the Potency is 20.9 µM (active).

The molecule `O=C(O)C=Cc1ccc(O)c(O)c1` registered a parasite growth, % of DMSO control in experiment [1] of 53.1%. In experiment [2], the parasite growth remaining, % of DMSO control (lower = more inhibition) turned out to be 82.5%. In addition, in [4], the growth, % of control worked out at 64.3%. For the same molecule, the cell viability, % of control (lower = more cytotoxic) in experiment [5] was determined as 21.3%. For the same molecule, the viability (% of control) in experiment [6] was 8.99%. Besides, the Potency in [11] is 8.33 µM (active); in experiment [7], 18.7 µM (active); in experiment [8], 23.5 µM (active).

In experiment [1], `COCCOc1nc(-c2ccc(Cl)c(Cl)c2)n(-c2ccc(NC(=O)CCl)cc2)n1` showed a parasite growth, % of DMSO control of 20.8%. Moreover, the parasite growth, % of control (lower = inhibition) in [3] amounted to 31.7%. The growth, % of control in [4] stood at 30.2%. In addition, the cell viability, % of control (lower = more cytotoxic) in experiment [5] came to 114%. Also, the viability (% of control) in experiment [6] is 37.2%. Moreover, the Potency entry in experiment [12] is “inactive”.

Regarding `Cc1ccccc1C(C(=O)NC1CCCCC1)N(C(=O)Cn1ccnc1C)c1cccc(F)c1` (configuration not stated), the parasite growth, % of DMSO control in [1] turned out to be 103%. Also, the parasite growth, % of control (lower = inhibition) in experiment [3] worked out at 25.9%. In addition, in [4], the growth, % of control was 271%. In experiment [5], the cell viability, % of control (lower = more cytotoxic) is 125%. Moreover, in experiment [6], the viability (% of control) was found to be 107%. Moreover, the Potency result in [11] and in experiment [8] was “inactive” in each case.

As for `CON=C(C(=O)N[C@@H]1C(=O)N2C(C(=O)OCOC(=O)C(C)(C)C)=C(C=Cc3scnc3C)CS[C@H]12)c1csc(N)n1`, the parasite growth, % of DMSO control in experiment [1] was determined as 60.4%. The molecule further displayed a parasite growth remaining, % of DMSO control (lower = more inhibition) in experiment [2] of 96%. Moreover, the parasite growth, % of control (lower = inhibition) in [3] amounted to 73%. In [4], this molecule showed a growth, % of control of 84.9%. Also, the cell viability, % of control (lower = more cytotoxic) in experiment [5] was determined as 90.5%. Moreover, the viability (% of control) in experiment [6] amounted to 115%. For the same molecule, in experiment [12], the Potency entry was “inactive”.

`Clc1ccc(-c2nc3sccn3c2C=NOCc2ccc(Cl)c(Cl)c2)cc1`: in experiment [13], the remaining parasite growth % (stronger effect = lower value) was found to be 110%. For the same molecule, in experiment [14], the activity, percent of control was 101%. Further, the remaining proliferation (% of control), lower = more inhibition in experiment [15] stood at 103%. The parasite growth, % of DMSO control in experiment [1] turned out to be 30.7%. This molecule also came in with a parasite growth remaining, % of DMSO control (lower = more inhibition) in experiment [2] of 51.5%. Besides, the parasite growth, % of control (lower = inhibition) in [3] is 122%. Also, in experiment [4], the growth, % of control worked out at 43.2%. Also, the viability (% of control) in [6] is 116%. For the same molecule, the Potency result in experiment [12] and in experiment [8] was “inactive” in each case.

In the case of `C=C1C(=O)OC(CCCCCCCC)C1C(=O)O` (configuration not stated), the parasite growth, % of DMSO control in [1] turned out to be 50.6%. Moreover, the parasite growth remaining, % of DMSO control (lower = more inhibition) in experiment [2] amounted to 76.2%. The parasite growth, % of control (lower = inhibition) in experiment [3] is 62.9%. The molecule further gave a growth, % of control in [4] of 61.5%. In addition, the viability (% of control) in [6] was 98%. In addition, the Potency result in experiment [16] and in experiment [12] was “inactive” throughout.

In experiment [1], `O=C(NC1CCOCC1)c1ccc(-c2cc(-c3cn[nH]c3-c3ccccn3)ccn2)cc1` yielded a parasite growth, % of DMSO control of 17.3%. The molecule further gave a parasite growth remaining, % of DMSO control (lower = more inhibition) in [2] of 82.7%. For the same molecule, the parasite growth, % of control (lower = inhibition) in experiment [3] came out at 40.9%. Moreover, in experiment [4], the growth, % of control is 47.3%. Besides, the viability (% of control) in experiment [6] stood at 131%. For the same molecule, the Potency result in experiment [16], in experiment [12] and in experiment [8] was “inactive” throughout.
